Hit rate of the full screen: of about 330,000 compounds, about 670 (0.2%) were called active. The full list was thinned out, with actives kept by preference. A number with no mark means an inactive call.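 Rule for the calls: active = activity change below a set negative limit, meaning inhibition stronger than a set level (cut at about -70% in these data); inconclusive = activity change between two set negative limits; inactive = the rest.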
% is set by controls: 0 for no effect and ±100 for the full control effect.

Chain of Thyrotropin receptor (Homo sapiens) (P16473 whole entry, looked up): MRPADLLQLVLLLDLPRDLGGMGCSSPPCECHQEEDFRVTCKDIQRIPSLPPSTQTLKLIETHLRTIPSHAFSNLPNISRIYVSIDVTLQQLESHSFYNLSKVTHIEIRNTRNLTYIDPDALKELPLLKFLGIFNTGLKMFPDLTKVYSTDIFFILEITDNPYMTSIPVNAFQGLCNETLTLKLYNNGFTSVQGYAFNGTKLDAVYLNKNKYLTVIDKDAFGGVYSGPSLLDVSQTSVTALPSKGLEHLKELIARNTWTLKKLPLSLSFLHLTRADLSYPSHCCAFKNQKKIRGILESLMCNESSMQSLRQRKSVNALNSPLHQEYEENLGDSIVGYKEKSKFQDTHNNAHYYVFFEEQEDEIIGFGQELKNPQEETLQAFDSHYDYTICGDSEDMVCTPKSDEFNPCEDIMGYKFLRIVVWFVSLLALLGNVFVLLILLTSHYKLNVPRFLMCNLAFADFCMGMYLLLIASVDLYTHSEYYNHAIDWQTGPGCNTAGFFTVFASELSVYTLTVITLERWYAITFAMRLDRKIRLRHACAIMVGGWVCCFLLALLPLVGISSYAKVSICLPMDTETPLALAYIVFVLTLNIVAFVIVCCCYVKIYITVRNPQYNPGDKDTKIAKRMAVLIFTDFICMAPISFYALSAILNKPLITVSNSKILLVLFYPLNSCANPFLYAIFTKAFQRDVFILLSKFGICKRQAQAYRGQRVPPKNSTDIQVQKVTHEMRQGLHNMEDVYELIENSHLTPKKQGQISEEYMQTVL

The target in this test is Thyrotropin receptor (Homo sapiens) (UniProt P16473). Kind of test: Antagonists of the Thyroid Stimulating Hormone Receptor: HTS campaign. The note with it: TSHR-expressing cells, TSH-stimulated cAMP HTRF, 2 h; at 11.5 µM; stronger effect = lower value. The source says:
The thyroid-stimulating hormone receptor (TSHR) is a member of the 7 trans-membrane-spanning receptor (7TMR) family of cell surface receptors. TSHR-mediated hyperthyroidism is important in thyroid pathology. The development of small molecule antagonists of TSHR may lead to therapeutic approaches for TSHR-mediated hyperthyroidism caused by constitutively activating mutations or stimulating auto-antibodies associated with Graves' disease. Graves' disease is the leading cause of hyperthyroidism and is caused by autoantibodies that stimulate TSHR (TsAbs) causing thyroid growth and unregulated overproduction of thyroid hormones and existing treatments have liabilities (agranulocytosis). In addition, TSHRs are known to be expressed in multiple extrathyroidal tissues including bone, brain, kidney, testis, fat and cells of the immune system but the role of the TSHR in these tissues is not clear. Therefore, TSHR antagonists/inverse agonists could be used as probes of extrathyroidal TSHR function. Finally, TSHR inverse agonists, which are a subclass of antagonists that inhibit agonist-independent (or basal or constitutive) TSHR signaling, could be used to inhibit TSH-independent signaling in patients with recurrent or metastatic thyroid cancer who are receiving thyroid hormone to suppress TSH. In collaboration between scientist from the NCGC and the NIDDK, a miniaturized HTRF high-throughput screen was developed. It's a cell based assay, where an anti cAMP antibody contains a fluorescent cryptate tag (excitation 337 nm; emission 620 nm) and the acceptor is cAMP-d2 (excitation 620 nm; emission 665 nm). When antibody and cAMP-d2 interact and are excited by a 337 nm light, a FRET occurs resulting in emission at 665 nm. The assay is competition between cAMP-d2 and cAMP (from the cell lysate). The homogeneous protocol allows for one step dispense after stimulation that is automation friendly. NIH Chemical Genomics Center [NCGC] NIH Molecular Libraries Probe Centers Network [MLPCN] MLPCN Grant: MH090855-01 Assay Submitter (PI): Marvin Gerhengorn
1. 3ul of 200 TSHR freshly harvested cells/well are dispensed into a 1536 TC-treated white solid bottom plate. 2. Through pintool addition, 23nl of compounds and control in 100% DMSO are added to the plate. 3. Then 1ul of EC80 TSH (4nM final) is added to the plate. 4. Assay is incubated at 37 deg C for 2 hours. 5. 2ul of cAMP antibody diluted 1:20 in lysis buffer is added. 6. Immediately following, 2ul of d2 diluted 1:20 in HBSS is added seperately. 7. The assay is incubated for 30 minutes at ambient room temperature. 8. The result is obtained by using a ViewLux read-out with HTRF settings.
(In general: In TR-FRET formats the signal depends on donor and acceptor labels being close together.)
For `CSc1nnc(-c2ccc(C(F)(F)F)cn2)o1`, the activity change, negative = inhibition is 7.33%. Take `COc1cc(/C=C(/NC(=O)c2ccc(Cl)cc2Cl)C(=O)O)cc(OC)c1OC`: the activity change, negative = inhibition was -0.961%. For `Cc1ccc(S(=O)(=O)c2c[nH]c3ccc(Cl)cc3c2=O)cc1` the value was -9.54%; for `Cn1c2cc(B(O)O)sc2c2cnn(Cc3ccccc3F)c(=O)c21`, -27.6%; for `Cc1ccc(Nc2nc(N3CCOCC3)nc(N3CCOCC3)n2)cc1Cl`, -135% (active). For `C/C(CCC(=O)OC[C@H]1O[C@H](C#Cc2ccccc2)C=C[C@@H]1Oc1ccc(C)cc1)=N\OC[C@@H](O)[C@H]1O[C@@H]2OC(C)(C)O[C@@H]2[C@H]1O` the value was -3.15%; for `CCc1nonc1NC(=O)c1oc2ccc(Cl)cc2c1C`, 3.96%.

`CC(=O)N1c2ccc(S(=O)(=O)N(C)CC(=O)N(C)Cc3ccccc3)cc2CC1C` (stereo not given): the activity change, negative = inhibition was -99.1% (active).

Turning to `CCOc1ccc(N(CC(=O)NC2CCCCCC2)S(=O)(=O)c2c(C)[nH]c(=O)[nH]c2=O)cc1`, the activity change, negative = inhibition was -10.6%. In the case of `CSc1nc(N(C)NC(=O)c2cccc(C)c2)c2ccccc2n1`, the activity change, negative = inhibition was -3.52%.

On to `COc1cccc(CNC(=O)c2nnn(CC(=O)Nc3cc(C)ccc3C)c2N)c1`, for which the activity change, negative = inhibition was 4.35%. For `Cc1sc2ncn(CC(=O)NCCCC(=O)N3CCN(c4ccccc4F)CC3)c(=O)c2c1C`, the activity change, negative = inhibition is 3.65%. To `COc1cc([N+](=O)[O-])cc([N+](=O)[O-])c1NC(=O)N1CCOCC1` belongs -0.913%; to `CCO[C@@H]1OC(C(=O)NCc2nc3ccccc3[nH]2)=C[C@H](C2CCCCC2)[C@H]1CCCO`, -6.97%. Turning to `COc1ccc(-n2cnnc2SCC(=O)Nc2cccc([N+](=O)[O-])c2)cc1`, the activity change, negative = inhibition was -5.22%. On to `CC(=O)Oc1ccccc1C(=O)Nc1ncc([N+](=O)[O-])s1`, for which the activity change, negative = inhibition is -80.5% (active). For `CC(C)Cc1nn2c(=O)cc(O)nc2s1` the value was 2.07%; for `CCN(CC)C(=O)CSC1c2ccccc2C(=O)N1c1ccccc1` (stereo not given), 4.85%; for `Cc1ccc(SCC(=O)c2cc(C)c(OC(=S)N(C)C)c(C)c2)cc1`, -25%.

Regarding `CC1(c2ccc3ccccc3c2)NC(=O)N(CC(N)=O)C1=O` (stereo not given), the activity change, negative = inhibition is -6.17%. For `Cc1ccc(Nc2nc(N)nc(CN3CCN(Cc4ccccc4)CC3)n2)cc1Cl`, the activity change, negative = inhibition was 5.19%. For `COc1cc(OC)c(S(=O)(=O)Nc2ccccc2C(=O)O)cc1S(=O)(=O)Nc1ccccc1C(=O)O` the value was -2.52%; for `O=C(NC(Nc1nc2ccc([N+](=O)[O-])cc2s1)(C(F)(F)F)C(F)(F)F)c1ccccc1`, -78.9% (active); for `Cc1ccc(S(=O)(=O)NC2(C(F)(F)F)NC(=O)N(CCc3ccccc3)C2=O)cc1` (stereo not given), -3.44%.

Turning to `O=C(CN(C(=O)CCC(=O)Nc1nccs1)c1ccc(F)cc1)NCc1ccc2c(c1)OCO2`, the activity change, negative = inhibition is 21.9%. `O=C(CC(O)(C(F)(F)F)C(F)(F)F)Nc1ccc(Cl)c(Cl)c1`: the activity change, negative = inhibition was -74.6% (active). For `O=C(CN1C(=O)NC2(CCCCCC2)C1=O)Nc1ccc([N+](=O)[O-])cc1` the value was 0.839%.

Consider `CC/C(=N/Nc1ccccc1)c1cnnc(SC)n1`, for which the activity change, negative = inhibition is -5.85%. As for `O=C(CCCN1C(=O)CCC1=O)Nc1ccc(Cl)c(C(F)(F)F)c1`, the activity change, negative = inhibition is 1.2%. To `CCCN(c1ccc(C(C)C)cc1)S(=O)(=O)c1c(C)[nH]c(=O)[nH]c1=O` belongs -12.7%. For `C/C(=N\NC(=O)c1cc(-c2ccc(O)cc2)nc2ccccc12)c1cccnc1`, the activity change, negative = inhibition was 0.505%. `Cc1cccc(C)c1NC(=O)CSc1nc2c([nH]1)c(=O)n(C)c(=O)n2C`: the activity change, negative = inhibition was -2.1%.

For `COC(=O)c1ccc(COC(=O)c2c(C)nn(Cc3ccccc3Cl)c2Cl)o1`, the activity change, negative = inhibition is -21.4%. To `CCOc1ccc(NC(=O)c2ccccc2NS(C)(=O)=O)cc1` belongs 5.45%; to `Cc1ccccc1CN1C[C@@H]2C[C@@H](c3cn(C)nc3-c3ccccc3)N3CCC[C@@]23C1=O`, 2.86%. Consider `CCCCN(C(=O)c1ccc2ccccc2c1)c1c(N)n(CCCC)c(=O)[nH]c1=O`, for which the activity change, negative = inhibition was -8.5%. Take `CCOc1ccc(/C=N/OCC(=O)NCc2cccs2)cc1`: the activity change, negative = inhibition is -4.83%. As for `CC[C@]12c3[nH]c4ccc(Cl)cc4c3CCN1C(=O)[C@@H](CC(=O)NCCCOC)C[C@@H]2C(=O)N1CCN(C(=O)C2CC2)CC1`, the activity change, negative = inhibition is 11.4%. To `Oc1ccc(Cn2cc[nH]c2=S)cc1` belongs 7.71%. To `Cc1ccc(S(=O)(=O)N2[C@@H](c3ccc(Br)cc3)C(C(=O)O)=C[C@H]2CC2CCCC2)cc1` belongs -5.29%; to `CC(NC(=O)CNC(=O)Cc1cccc2ccccc12)c1ccc(S(N)(=O)=O)cc1` (stereo not given), -28.1%. On to `CCN(Cc1ccccc1)C(=O)Cc1ccc(OC)c(S(=O)(=O)N2CCOCC2)c1`, for which the activity change, negative = inhibition was 0.0578%. For `O=C(NNC(=O)c1cc(-c2ccccc2Cl)nc2ccccc12)c1csc(N2CCOCC2)n1` the value was 0.138%; for `O=C1C=C(c2cccc(Cl)c2O)C[C@@H](c2ccc(F)cc2)C1`, -23%; for `CC(NC(=O)c1cc(=O)[nH]c2ccccc12)c1ccc(F)cc1F` (stereo not given), -93% (active).
